According to the supplement of paper PMC10849652:
About 7,900 targets were measured; listed, in parts, are those with a hit and a random draw of the rest. About 0.6% of all pairs of compound and target were hits. A number with no mark means an inactive call.

Key:
Assay in all cases: log2 fold change, soluble protein after heating vs DMSO (PISA); higher = thermal stabilisation; K562 cells, 10 uM, 30 min; active = over 0.2 and 3.5 SD of the protein, either way, in both replicates (recomputed)
alvocidib = compound: CN1CC[C@H](c2c(O)cc(O)c3c(=O)cc(-c4ccccc4Cl)oc23)[C@H](O)C1 [alvocidib]
Summary of the method: (§1)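 Values are thermal stability changes relative to control samples and are taken from duplicates. They are stated as log2 fold changes. Before quantification by TMTpro 16plex LC-MS/MS with equalised channel sums, K562 cells at 2×10^6 cells/mL were treated with 10 μM compound for 30 min, heated in aliquots for 3 min across 48°C-58°C, pooled, extracted in PBS with 0.5% NP-40 at 4°C, and centrifuged at 21,000xg for 90 min to give the soluble supernatant.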

defactinib = compound: CNC(=O)c1ccc(Nc2ncc(C(F)(F)F)c(NCc3nccnc3N(C)S(C)(=O)=O)n2)cc1 [defactinib]
Summary of the method: as §1

rucaparib = compound: CNCc1ccc(-c2[nH]c3cc(F)cc4c3c2CCNC4=O)cc1 [rucaparib]
Summary of the method: as §1

encorafenib = compound: COC(=O)N[C@@H](C)CNc1nccc(-c2cn(C(C)C)nc2-c2cc(Cl)cc(NS(C)(=O)=O)c2F)n1 [encorafenib]
Summary of the method: as §1

[1] = compound: COC(=O)[C@H](CCSC)NC(=O)C1=C(C=C(C=C1)NC[C@H](CS)N)C2=CC=CC=C2
Summary of the method: as §1

[2] = compound: COC1=CC=C(C=C1)CN2C=CC3=C2C=C(C=C3)C(=O)NO
Summary of the method: as §1

zotarolimus = compound: CO[C@H]1C[C@@H]2CC[C@@H](C)[C@@](O)(O2)C(=O)C(=O)N2CCCC[C@H]2C(=O)O[C@H]([C@H](C)C[C@@H]2CC[C@H](n3cnnn3)[C@H](OC)C2)CC(=O)[C@H](C)/C=C(\C)[C@@H](O)[C@@H](OC)C(=O)[C@H](C)C[C@H](C)/C=C/C=C/C=C/1C [zotarolimus]
Summary of the method: as §1

idasanutlin = compound: COc1cc(C(=O)O)ccc1NC(=O)[C@@H]1N[C@@H](CC(C)(C)C)[C@](C#N)(c2ccc(Cl)cc2F)[C@H]1c1cccc(Cl)c1F [idasanutlin]
Summary of the method: as §1

alisertib = compound: COc1cc(Nc2ncc3c(n2)-c2ccc(Cl)cc2C(c2c(F)cccc2OC)=NC3)ccc1C(=O)O [alisertib]
Summary of the method: as §1

[3] = compound: COc1cc2nc(-c3cc(F)ccc3O)nc(N[C@@H]3CNC[C@H]3C(C)(C)O)c2cc1OC
Summary of the method: as §1

gefitinib = compound: COc1cc2ncnc(Nc3ccc(F)c(Cl)c3)c2cc1OCCCN1CCOCC1 [gefitinib]
Summary of the method: as §1

[4] = compound: COc1cccc2cc(-c3nc([C@H]4CC[C@H](C(=O)O)CC4)n4ncnc(N)c34)[nH]c12
Summary of the method: as §1

lapatinib = compound: CS(=O)(=O)CCNCc1ccc(-c2ccc3ncnc(Nc4ccc(OCc5cccc(F)c5)c(Cl)c4)c3c2)o1 [lapatinib]
Summary of the method: as §1

sotrastaurin = compound: CN1CCN(c2nc(C3=C(c4c[nH]c5ccccc45)C(=O)NC3=O)c3ccccc3n2)CC1 [sotrastaurin]
Summary of the method: as §1

Tubastatin A = compound: CN1CCc2c(c3ccccc3n2Cc2ccc(C(=O)NO)cc2)C1 [Tubastatin A]
Summary of the method: as §1

[5] = compound: CNC(=O)C1=CC=CC=C1NC2=NC(=NC=C2Cl)NC3=C(C=C(C=C3)N4CCOCC4)OC
Summary of the method: as §1

filanesib = compound: CON(C)C(=O)N1N=C(c2cc(F)ccc2F)S[C@@]1(CCCN)c1ccccc1 [filanesib]
Summary of the method: as §1

pictilisib = compound: CS(=O)(=O)N1CCN(Cc2cc3nc(-c4cccc5[nH]ncc45)nc(N4CCOCC4)c3s2)CC1 [pictilisib]
Summary of the method: as §1

saracatinib = compound: CN1CCN(CCOc2cc(OC3CCOCC3)c3c(Nc4c(Cl)ccc5c4OCO5)ncnc3c2)CC1 [saracatinib]
Summary of the method: as §1

[6] = compound: CNc1nc(-c2ccc3c(N)n[nH]c3c2)cc(N2C[C@@H](C(=O)NC3CCCCC3)CC[C@H]2C)n1
Summary of the method: as §1

UniProt Q9NYI0, sequence (Q9NYI0 whole entry, looked up): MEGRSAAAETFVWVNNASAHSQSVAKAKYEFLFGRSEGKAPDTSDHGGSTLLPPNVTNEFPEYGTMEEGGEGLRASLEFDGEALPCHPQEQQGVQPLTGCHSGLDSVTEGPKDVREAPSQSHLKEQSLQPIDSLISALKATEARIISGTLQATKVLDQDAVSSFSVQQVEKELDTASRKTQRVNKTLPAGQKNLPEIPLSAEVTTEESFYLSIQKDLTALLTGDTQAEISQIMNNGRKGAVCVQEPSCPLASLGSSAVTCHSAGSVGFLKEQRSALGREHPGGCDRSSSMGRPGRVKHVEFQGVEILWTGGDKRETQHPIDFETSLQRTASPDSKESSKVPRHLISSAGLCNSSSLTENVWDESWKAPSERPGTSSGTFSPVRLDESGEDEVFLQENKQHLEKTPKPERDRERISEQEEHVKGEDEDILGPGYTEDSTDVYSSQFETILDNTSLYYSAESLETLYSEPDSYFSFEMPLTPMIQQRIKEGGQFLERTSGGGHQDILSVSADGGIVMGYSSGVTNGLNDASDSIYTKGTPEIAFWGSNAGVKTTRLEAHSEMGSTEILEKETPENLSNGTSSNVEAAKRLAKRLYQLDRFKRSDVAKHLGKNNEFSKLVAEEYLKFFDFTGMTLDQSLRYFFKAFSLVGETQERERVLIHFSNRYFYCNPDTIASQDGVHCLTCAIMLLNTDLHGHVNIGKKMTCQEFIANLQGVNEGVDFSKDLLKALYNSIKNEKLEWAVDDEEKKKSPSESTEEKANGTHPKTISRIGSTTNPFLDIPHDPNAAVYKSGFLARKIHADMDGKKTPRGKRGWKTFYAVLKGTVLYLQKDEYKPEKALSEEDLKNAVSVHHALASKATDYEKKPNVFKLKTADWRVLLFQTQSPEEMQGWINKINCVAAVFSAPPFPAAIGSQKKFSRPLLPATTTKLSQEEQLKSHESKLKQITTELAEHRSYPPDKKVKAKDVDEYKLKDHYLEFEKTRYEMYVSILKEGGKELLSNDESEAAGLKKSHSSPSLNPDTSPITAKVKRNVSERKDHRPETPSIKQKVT
UniProt P11309, sequence (P11309 whole entry, looked up): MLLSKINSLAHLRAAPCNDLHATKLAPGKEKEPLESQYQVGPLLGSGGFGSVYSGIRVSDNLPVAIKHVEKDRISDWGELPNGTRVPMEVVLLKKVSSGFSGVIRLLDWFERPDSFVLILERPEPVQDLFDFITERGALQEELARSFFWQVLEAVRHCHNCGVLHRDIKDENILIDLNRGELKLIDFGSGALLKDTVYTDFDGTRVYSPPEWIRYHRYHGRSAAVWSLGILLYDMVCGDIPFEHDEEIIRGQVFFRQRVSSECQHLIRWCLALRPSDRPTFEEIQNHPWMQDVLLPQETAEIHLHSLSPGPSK
UniProt Q9UHX1, sequence (Q9UHX1 whole entry, looked up): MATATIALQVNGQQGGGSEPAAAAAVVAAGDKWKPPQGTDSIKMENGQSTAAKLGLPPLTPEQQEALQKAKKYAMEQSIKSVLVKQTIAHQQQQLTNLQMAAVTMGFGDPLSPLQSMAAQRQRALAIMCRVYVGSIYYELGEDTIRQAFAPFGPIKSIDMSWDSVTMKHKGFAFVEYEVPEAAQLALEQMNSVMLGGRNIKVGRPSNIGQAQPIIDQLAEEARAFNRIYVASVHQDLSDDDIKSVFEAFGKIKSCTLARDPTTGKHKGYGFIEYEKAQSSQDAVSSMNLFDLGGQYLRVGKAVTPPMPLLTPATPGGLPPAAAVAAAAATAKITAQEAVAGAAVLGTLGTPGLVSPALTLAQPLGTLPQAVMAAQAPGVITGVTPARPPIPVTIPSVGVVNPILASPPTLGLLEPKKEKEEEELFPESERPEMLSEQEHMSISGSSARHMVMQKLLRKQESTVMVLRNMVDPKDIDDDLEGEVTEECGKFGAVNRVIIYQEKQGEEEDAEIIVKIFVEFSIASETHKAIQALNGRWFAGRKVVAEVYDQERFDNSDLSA
UniProt Q86UU1, sequence (Q86UU1 whole entry, looked up): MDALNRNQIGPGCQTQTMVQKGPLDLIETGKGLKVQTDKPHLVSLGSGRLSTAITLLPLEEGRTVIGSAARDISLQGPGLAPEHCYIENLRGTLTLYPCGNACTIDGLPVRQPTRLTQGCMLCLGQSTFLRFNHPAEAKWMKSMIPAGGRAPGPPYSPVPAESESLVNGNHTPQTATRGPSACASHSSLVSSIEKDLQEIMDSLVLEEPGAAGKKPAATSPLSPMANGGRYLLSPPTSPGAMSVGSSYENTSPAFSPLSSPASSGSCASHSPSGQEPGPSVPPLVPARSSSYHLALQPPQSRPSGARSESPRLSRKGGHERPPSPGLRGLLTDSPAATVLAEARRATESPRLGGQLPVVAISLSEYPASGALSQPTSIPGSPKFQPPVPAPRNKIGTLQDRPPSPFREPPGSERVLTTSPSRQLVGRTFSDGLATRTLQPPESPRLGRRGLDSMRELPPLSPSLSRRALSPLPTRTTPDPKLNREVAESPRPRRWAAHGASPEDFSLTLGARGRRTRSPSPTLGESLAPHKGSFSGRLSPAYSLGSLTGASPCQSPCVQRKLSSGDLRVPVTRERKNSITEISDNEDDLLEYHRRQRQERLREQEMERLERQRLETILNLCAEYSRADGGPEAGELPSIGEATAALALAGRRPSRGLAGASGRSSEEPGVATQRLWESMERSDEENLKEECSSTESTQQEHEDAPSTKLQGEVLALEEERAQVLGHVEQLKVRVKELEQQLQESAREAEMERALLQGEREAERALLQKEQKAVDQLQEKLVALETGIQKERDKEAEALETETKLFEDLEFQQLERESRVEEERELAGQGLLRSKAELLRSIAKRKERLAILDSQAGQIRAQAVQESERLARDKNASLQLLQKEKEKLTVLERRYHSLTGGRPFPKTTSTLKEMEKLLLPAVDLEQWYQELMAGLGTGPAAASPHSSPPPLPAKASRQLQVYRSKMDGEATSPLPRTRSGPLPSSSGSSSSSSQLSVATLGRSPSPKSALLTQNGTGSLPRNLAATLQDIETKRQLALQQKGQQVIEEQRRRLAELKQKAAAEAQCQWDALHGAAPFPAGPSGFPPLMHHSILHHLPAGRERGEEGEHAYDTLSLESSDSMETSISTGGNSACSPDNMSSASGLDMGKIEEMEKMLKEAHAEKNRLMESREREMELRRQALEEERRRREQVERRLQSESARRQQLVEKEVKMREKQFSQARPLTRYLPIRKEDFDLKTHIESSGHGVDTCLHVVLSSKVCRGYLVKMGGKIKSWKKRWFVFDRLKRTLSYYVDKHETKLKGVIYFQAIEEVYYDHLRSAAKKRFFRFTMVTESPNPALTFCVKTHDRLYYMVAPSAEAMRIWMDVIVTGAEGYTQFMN
UniProt Q9BZL4, sequence (Q9BZL4 whole entry, looked up): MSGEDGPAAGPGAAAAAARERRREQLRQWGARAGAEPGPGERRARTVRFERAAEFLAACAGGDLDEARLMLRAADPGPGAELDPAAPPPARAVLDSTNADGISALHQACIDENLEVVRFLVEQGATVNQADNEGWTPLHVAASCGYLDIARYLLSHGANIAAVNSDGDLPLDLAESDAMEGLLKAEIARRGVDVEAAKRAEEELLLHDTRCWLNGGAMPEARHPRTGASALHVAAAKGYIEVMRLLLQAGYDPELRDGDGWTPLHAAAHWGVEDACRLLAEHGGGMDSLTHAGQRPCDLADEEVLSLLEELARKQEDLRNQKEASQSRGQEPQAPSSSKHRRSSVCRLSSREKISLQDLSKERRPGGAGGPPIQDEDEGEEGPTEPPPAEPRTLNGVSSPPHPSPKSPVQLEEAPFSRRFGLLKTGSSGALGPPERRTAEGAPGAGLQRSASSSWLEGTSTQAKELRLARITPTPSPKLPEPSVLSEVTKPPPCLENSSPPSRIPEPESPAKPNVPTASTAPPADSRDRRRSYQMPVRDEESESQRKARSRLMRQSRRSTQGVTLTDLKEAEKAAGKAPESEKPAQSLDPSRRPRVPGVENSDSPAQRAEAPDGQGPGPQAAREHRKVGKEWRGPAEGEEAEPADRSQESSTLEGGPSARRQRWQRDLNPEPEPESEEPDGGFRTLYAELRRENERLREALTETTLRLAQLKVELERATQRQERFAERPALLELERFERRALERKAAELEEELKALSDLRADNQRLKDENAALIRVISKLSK

Row | Target | log2 fold change (alvocidib) | log2 fold change (defactinib) | log2 fold change (rucaparib) | log2 fold change (encorafenib) | log2 fold change [1] | log2 fold change [2] | log2 fold change (zotarolimus) | log2 fold change (idasanutlin) | log2 fold change (alisertib) | log2 fold change [3] | log2 fold change (gefitinib) | log2 fold change [4] | log2 fold change (lapatinib) | log2 fold change (sotrastaurin) | log2 fold change (Tubastatin A) | log2 fold change [5] | log2 fold change (filanesib) | log2 fold change (pictilisib) | log2 fold change (saracatinib) | log2 fold change [6]
1 | PSD3 (UniProt Q9NYI0) | -0.054 | -0.004 | -0.03 | 0.003 | -0.019 | -0.003 | 0.074 | 0.015 | -0.003 | 0.141 | 0.036 | 0.069 | -0.07 |  |  |  |  |  |  | 
2 | PLCL1 (UniProt Q15111) | 0.109 | -0.02 | 0.2 | 0.018 | 0.047 | 0.048 | 0.09 | 0.062 | -0.107 |  | 0.118 | 0.229 |  | 0.032 | 0.166 | -0.131 | -0.036 | -0.073 |  | 
3 | PSMC1 (UniProt G3V4X1) | 0.031 |  |  |  |  |  | -0.045 |  |  | -0.106 | -0.036 |  | -0.105 |  |  | -0.011 |  | -0.071 |  | 
4 | PIM1 isoform 2 (UniProt P11309) |  |  |  |  |  |  |  |  | 0.267 |  |  | -0.327 |  |  |  |  |  | -0.126 |  | 
5 | PHLDB1 isoform 2 (UniProt Q86UU1) | -0.353 | -0.035 | 0.011 | 0.089 | -0.001 | 0 | 0.014 | -0.033 | -0.098 | -0.069 | 0.149 | -0.032 | -0.039 |  | -0.023 | -0.164 |  | -0.498 (active) | -0.02 | 0.066
6 | PUF60 isoform 2 (UniProt Q9UHX1) | -0.306 | -0.165 |  |  | -0.089 |  | 0.18 | -0.042 | -0.203 | -0.071 |  | 0.027 | 0.407 |  | 0.202 |  |  |  | 0.107 | -0.403
7 | PSMC3 (UniProt E9PLG2) |  | 0.172 |  |  | -0.026 | -0.612 |  |  | 0.071 |  |  | 0.079 |  | 0.081 | 0.079 |  | 0.17 |  | -0.197 | -0.252
8 | PPP1R12C (UniProt Q9BZL4) |  | -0.205 | 0.184 | -0.013 | 0.035 |  |  |  | 0.071 | -0.237 | 0.074 | -0.009 | 0.084 | -0.157 | 0.014 | 0.113 | 0.066 | -0.228 | -0.115 | -0.164
